PLAP activator: activators of human placental alkaline phosphatase; purified PLAP enzyme, luminescent substrate read-out; stronger effect = higher value; P05187; activation fold at 20 µM; actives 1.2% (n = 96,000); in the data active means activation fold above about 2
hDAT+cocaine: changed human dopamine transporter uptake under cocaine IC80. Q01959. LLC-PK1 hDAT cells, [14C]-dopamine uptake with cocaine IC80; actives deviate in either direction. actives 1.3% (n = 110,000). B-score at 10 µM. AID 449768;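 active means Z score or B-score, a plate-position-corrected score, falls beyond the plate's 99.7% confidence bounds, in either direction; inactive means both scores lie inside the 99.7% bounds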;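 further: scored against the spread of the other compound wells on the same plate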
PostGolgi yeast: growth inhibition of a yeast mutant, post-Golgi transport screen | actives 0.9% (n = 98,000) | inhibition, % at 10 µM | post-Golgi transport phenotypic cell assay;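 further: yeast cells grown in 1536-well plates; yeast grown about 18 h at 30C before absorbance read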
Cav32 inh: human Cav3.2 channel inhibition, primary screen; O95180; B-score at 10 µM; actives 4% (n = 100,000); Cav3.2-expressing cells, Fluo-4 calcium fluorescence FDSS; stronger effect = lower value;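 active means single-dose well whose peak fluorescence ratio is a statistical outlier from its plate by either plate-standardised score or position-corrected B-score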
PostGolgi ctrl: yeast control strain growth, post-Golgi counter-screen; actives 5% (n = 98,000); inhibition, % at 10 µM; efflux-deficient yeast background strain, growth absorbance A615, 16 h
* hit, by the source's call; nt = not tested or not shown. This is a sample that favours compounds with a hit; in the whole collection about 9.6% have one here. Unless noted, no stated cut-off is given here; in the data, active means inhibition above about 30%; inactive means the rest.

SMILES	PLAP activator	hDAT+cocaine	PostGolgi yeast	Cav32 inh	PostGolgi ctrl
O=C(OCCN1CCN(c2ncc(C(F)(F)F)cc2Cl)CC1)c1ccc(Cl)cc1	1.6	0.12	16	-0.03	31*
O=C(Nc1nc2ccccc2n1CCN1CCCC1)C1CCCCC1	2.6*	-0.052	5	0.02	4
O=C(N/N=C/c1ccco1)c1cc(-c2ccc3ccccc3c2)n[nH]1	2.7*	nt	13	nt	43*
CCOC(=O)c1cc2cc3ccccc3cc2[nH]1	nt	-1.1	nt	-0.16	nt
Cc1ccc2oc(=O)c3cnn(CC(=O)N(CCCN4CCOCC4)Cc4ccco4)c3c2c1	nt	0.24	7	1.7	-2
Clc1ccc(-n2nnnc2SCc2c(-c3ccccc3)nc3sccn23)cc1	1.2	0.58	1	-4.7	35*
O=C1CC(SC(=NCc2ccc3c(c2)OCO3)Nc2ccccc2)C(=O)N1c1ccccc1 (stereo not given)	0.8	-0.43	4	0.052	41*
COc1ccccc1NC(=O)CNC(=O)c1ccccc1C	1.3	-0.16	-2	0.4	-6
N#CCSc1nnc(COc2cccc3ccccc23)n1-c1ccccc1	1.5	0.0052	-8	-4.6*	31*
CC(c1ccco1)N(C(=O)c1cccs1)c1ccccn1 (stereo not given)	1	-1.2	3	0.32	41*
Cc1ccccc1Nc1nc(-c2sc(NC(=O)c3cccc(Cl)c3)nc2C)cs1	1.2	1.7*	-7	1.2	5
COc1ccc(-n2c(=S)[nH]c3cc(C(=O)NCCCN4CCCC4=O)ccc3c2=O)c(OC)c1	1.5	1.4	-4	-0.011	-7
Cc1ccc(NC(=O)c2cnn(-c3ccccc3)c2NC(=O)c2ccco2)cc1C	1	0.42	1	-0.99	12
COC(=O)c1[nH]c2ccc(Br)cc2c1NC(=O)CN1CCCc2ccccc21	1	-0.33	0	-0.22	69*
CC(C)(C)c1cc(NCCCn2ccnc2)n2ncc(-c3ccc(Cl)cc3)c2n1	1	0.35	58*	-0.071	93*
O=C(c1ccco1)N1CCN(c2ncnc3c2[nH]c2ccc(Br)cc23)CC1	0.9	nt	11	nt	19
Cc1ccccc1NC(=S)NCc1ccc2c(c1)OCO2	0.8	nt	5	nt	38*
COc1ccc(-c2ncccc2O)cc1	0.9	-0.22	3	0.088	29
CCC(=O)N1CCN(c2ccc(NC(=O)c3ccc(-c4ccccc4)cc3)cc2)CC1	0.9	nt	-2	nt	-4
CN(C)c1oc(-c2ccccc2Cl)nc1C#N	1	nt	-14	nt	-5
Cn1c(=O)[nH]c(=O)c2c1nc(Sc1nc3ccccc3s1)n2Cc1ccccc1	1.2	1.2	3	-1.6	41*
O=S(=O)(NCCOCCNS(=O)(=O)c1ccccc1)c1ccccc1	0.9	nt	-5	nt	6
CS(=O)(=O)N1CCC(C(=O)Nc2cccc(C(F)(F)F)c2)CC1	0.9	0.98	-6	0.42	-3
CC(C)Oc1ccc(/C=N/NC(=O)C2CCCN2S(=O)(=O)c2ccc(Cl)cc2)cc1 (stereo not given)	1.3	0.64	-4	-4.7*	6
CC(=O)N1CCc2c(sc(NC(=O)c3ccc4c(c3)OCCO4)c2C#N)C1	1	0.011	4	-0.75	5
SMILES	PLAP activator	hDAT+cocaine	PostGolgi yeast	Cav32 inh	PostGolgi ctrl
CNS(=O)(=O)c1cccc(C(=O)Nc2cccnc2)c1	0.8	-0.24	-3	1.4	34*
CC(=O)NNc1nc2ccccc2s1	2.1*	0.11	9	0.12	10
COC(=O)c1sc2nc(CSc3nc4ccc(C)cc4[nH]3)[nH]c(=O)c2c1C	2*	-0.29	-5	0.0019	-7
CCCn1cc(SCC(=O)NCc2ccc3c(c2)OCO3)c2ccccc21	0.9	-0.54	2	-2.3	16
CCc1ccc(NC(=O)c2ccc3c(c2)C(=O)N(CCOC)C3Nc2ccc(CC)cc2)cc1 (stereo not given)	nt	-0.097	nt	-2.5	nt
Cc1ccc(S(=O)(=O)NC(C)C(c2cccs2)N2CCN(C)CC2)cc1 (stereo not given)	nt	-0.14	nt	0.3	nt
COc1cccc(NC(=O)CN2C(=O)COc3ccc(Cl)cc32)c1	0.9	0.4	4	-5.4*	7
CCOC(=O)C1=NN(c2ccc(F)cc2)C2=NC(C)=C(C(=O)OC)C(c3cccs3)N12 (stereo not given)	nt	-0.063	nt	0.006	nt
CC(C)(C)C(=O)NC(NC(=S)Nc1sc2c(c1C#N)CCCC2)C(Cl)(Cl)Cl (stereo not given)	1	-0.12	-3	-1.5	15
CCCOC(=O)c1ccc(Oc2cn[nH]c2-c2ccc(OC)cc2O)cc1	2.9*	nt	6	nt	43*
O=C(CCCCCNc1nc(=S)[nH]c2ccccc12)N1CCN(c2ccccn2)CC1	1.1	2.8*	-4	0.75	0
Cc1ccccc1Cn1cc(NC(=O)c2noc3c2CC(C(C)(C)C)CC3)cn1 (stereo not given)	1	0.47	4	-2	2
c1cc(CN2CCCCC2)cc(OCCCNc2nc3ccccc3s2)c1	nt	-0.22	nt	-4.3*	nt
CCCSc1nc2sc3c(c2c(=O)[nH]1)CCN(Cc1ccccc1)C3	1.3	0.57	-3	-5.9*	0
Nc1ccc(C(=O)N/N=C2\CCCc3c2[nH]c2ccccc32)cc1	0.9	nt	-5	-0.41	44*
COc1ccc(/C=C/C(=O)c2ccccc2O)cc1	nt	0.32	nt	-0.67	nt
CCOc1ccc2nc(NC(=O)C(NS(=O)(=O)c3cccs3)C(C)C)sc2c1 (stereo not given)	1.6	0.58	-7	-0.66	6
Cc1c(C(=O)NCC2CCCO2)oc2ccc(S(=O)(=O)N3CC(C)CC(C)C3)cc12 (stereo not given)	1.5	1.3	-2	-4*	5
CCCCOc1[nH]c2nc(-c3ccco3)n(Cc3ccco3)c(=N)c2c1C#N	1.3	1.5	7	nt	17
COc1ccc(OC)c(C(c2nnnn2C2CCCC2)N2CCN(c3ccc(F)cc3)CC2)c1 (stereo not given)	1.6	0.029	-10	-9.4*	6
Cc1ccc(N(CC(=O)NCc2ccco2)S(=O)(=O)c2ccccc2)cc1	1.5	0.077	25	1.2	12
COc1ccc(OCC(=O)NNC(=O)c2ccccn2)cc1	2.5*	nt	2	nt	-8
Cc1ccc(C)c(Cc2c(C)nc3c(C(=O)NCc4ccc5c(c4)OCO5)cnn3c2C)c1	1.4	nt	4	nt	57*
COCCCn1c(SCc2nnc(-c3ccccc3)o2)nc2sc3c(c2c1=O)CCC3	1.1	0.36	63*	-2.5	100*
CCCC(C)NC(=O)c1ccc2[nH]c3c(c2c1)CC(C)CC3 (stereo not given)	0.9	1.8	-12	-5*	20
COc1cc(OC)cc(-c2nnc(Nc3nc4c(F)cccc4s3)o2)c1	2.6*	1.5	-3	0.0043	5
CCOc1ccccc1OCCCC(=O)Nc1ccc(OC)nc1	1.1	0.38	-8	0.66	0
